From PubChem BioAssay AID588342 (National Center for Advancing Translational Sciences (NCATS), 2011)
Among all 360,000 compounds or so, about 25,000 (6.9%) were called active. A call without a number means that no potency is given here. About 9% were inconclusive and are not listed. Calls come from the whole dose curve; as a rule, active = well fitted inhibition curve with a large enough effect; inconclusive = small, poorly fitted or top-dose-only effect; inactive = flat fitted curve, though single readings scatter. Only a selection was taken, and actives are over-represented in it overall.

Biological target: Luciferin 4-monooxygenase (Photinus pyralis) (UniProt P08659)
Sequence (P08659 whole entry, looked up): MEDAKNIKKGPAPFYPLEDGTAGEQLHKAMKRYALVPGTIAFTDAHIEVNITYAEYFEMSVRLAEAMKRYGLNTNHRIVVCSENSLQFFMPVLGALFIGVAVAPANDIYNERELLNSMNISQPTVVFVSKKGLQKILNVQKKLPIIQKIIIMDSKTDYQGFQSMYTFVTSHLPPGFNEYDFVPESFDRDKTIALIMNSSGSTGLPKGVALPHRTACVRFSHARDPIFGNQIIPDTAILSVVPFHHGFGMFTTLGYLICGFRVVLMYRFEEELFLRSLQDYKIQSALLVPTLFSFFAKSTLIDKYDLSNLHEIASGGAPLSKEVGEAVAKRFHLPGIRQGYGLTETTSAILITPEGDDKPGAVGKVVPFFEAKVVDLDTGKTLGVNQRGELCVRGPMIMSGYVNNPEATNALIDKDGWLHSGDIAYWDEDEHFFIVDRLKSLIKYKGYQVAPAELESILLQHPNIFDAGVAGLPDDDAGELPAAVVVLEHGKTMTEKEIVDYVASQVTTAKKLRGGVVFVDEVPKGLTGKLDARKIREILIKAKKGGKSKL
Experiment: qHTS profiling assay for firefly luciferase inhibitor/activator using purifed enzyme and Km concentrations of substrates (counterscreen for miR-21 project); note: nearly all actives have a fitted effect of over 55% in size
Details: purified FLuc, luminescence inhibition; series mostly up to 57.5 µM
Outline: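 Purified P. pyralis luciferase, 10 nM final, with Km-level 10 uM D-luciferin and 10 uM ATP in 50 mM Tris acetate pH 7.5, 10 mM Mg acetate, 0.01% Tween-20, 0.05% BSA; 6-point qHTS titration about 60 µM downward; luminescence read.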
Potency is the fitted concentration of half-maximal effect.

SMILES	Potency
O=C(CN(c1ccccc1)S(=O)(=O)c1ccc(Cl)cc1)Nc1ccccc1C(=O)N1CCCC1	inactive
Cc1ccc(S(=O)(=O)Cc2cc(-c3ccc(Cl)cc3)no2)cc1	inactive
CC(C)c1ccc(NC(=S)NC2CC3C=CC2C3)cc1 (centres undefined)	10.7 µM (active)
Cc1ccc2c(=O)c(C(=O)c3ccc(F)cc3)cn(CC(=O)NC3CCCCC3)c2n1	inactive
Cc1ccc(NC(=O)c2cn3c4c(ccc(Cl)c4c2=O)OC(C)C3)cc1C (centres undefined)	inactive
CCC(=O)N1CCc2cc(S(=O)(=O)NC(C(=O)NCCc3ccc(C)cc3)C(C)C)ccc21 (centres undefined)	inactive
O=C(NC1=NCCS1)c1ccc(Cl)s1	23.9 µM (active)
COc1ccc(NC(=O)CCC(=O)Nc2cc(OC)c(NC(=O)c3ccco3)cc2OC)c(OC)c1	inactive
CC1CN(C(=S)SCC(=O)c2ccccc2)CC(C)O1 (centres undefined)	inactive
CCOC(=O)c1ccc(NC(=O)C2CCN(S(=O)(=O)c3ccc4c(c3)CCCC(=O)N4)CC2)cc1	inactive
COc1ccc(N2CCN(C(=O)c3c(C)oc4nc(C)nc(N5CCCC5)c34)CC2)cc1	inactive
Cc1ccccc1NC(=O)NCc1ccco1	inactive
CCOC(=O)c1cccc(NS(=O)(=O)c2cc(-c3cnc(C)o3)ccc2OC)c1	inactive
CCOC(=O)Cc1csc(NC(=O)CSc2nc(C)cc(=O)[nH]2)n1	inactive
Cc1ccc2nc(/C(C#N)=C/c3ccccc3F)[nH]c2c1	8.49 µM (active)
Cc1ccc(C(=O)/C=C/c2c(C)nn(-c3ccccc3)c2Cl)cc1	6.01 µM (active)
Cc1cc(C)cc(NC(c2nnc(-c3cccc(F)c3)o2)c2ccc(F)cc2Cl)c1 (centres undefined)	inactive
COc1ccccc1NC(=O)C1=C(C)NC(=O)NC1c1ccc(C)s1 (centres undefined)	inactive
O=C(c1ccc(Oc2ccc(Cl)cc2)c([N+](=O)[O-])c1)N1CCCC1	inactive
O=C(N/N=C/c1ccc2c(c1)OCO2)C(=O)N1CCCC1	15.1 µM (active)
c1ccc(CN2CCC(N=C3NN=C(c4ccc5c(c4)OCCO5)CS3)CC2)cc1	inactive
COc1ccc(C(=O)Nc2cccc(S(C)(=O)=O)c2)cc1	16.9 µM (active)
CSc1ncccc1C(=O)Nc1ccc(C)cn1	inactive
CC(=O)c1ccc(OCCN2CCOCC2)cc1	inactive
Cc1ccc(C)c(NC(=O)C2CCCN(S(=O)(=O)c3cn(C)cn3)C2)c1 (centres undefined)	inactive
C=CCC(NCc1ccco1)c1ccc(OC)cc1 (centres undefined)	inactive
COc1cc(-c2nn3c(-c4cccc(C)c4)nnc3s2)cc(OC)c1OC	inactive
Cc1oc2ncnc(N3CCOCC3)c2c1C(=O)NCCc1ccccc1	inactive
COc1ccccc1-c1noc(CSc2nnc(-c3ccccc3)n2-c2ccc(C)c(C)c2)n1	inactive
